# In ChEMBL document CHEMBL2218924, “A broad activity screen in support of a chemogenomic map for kinase signalling research and drug discovery” (Biochem J, 2013):
# Target: Aurora kinase B (Homo sapiens) (UniProt Q96GD4)
# Settings: at 1 µM
# Sequence of Aurora kinase B (Homo sapiens) (Q96GD4 whole entry): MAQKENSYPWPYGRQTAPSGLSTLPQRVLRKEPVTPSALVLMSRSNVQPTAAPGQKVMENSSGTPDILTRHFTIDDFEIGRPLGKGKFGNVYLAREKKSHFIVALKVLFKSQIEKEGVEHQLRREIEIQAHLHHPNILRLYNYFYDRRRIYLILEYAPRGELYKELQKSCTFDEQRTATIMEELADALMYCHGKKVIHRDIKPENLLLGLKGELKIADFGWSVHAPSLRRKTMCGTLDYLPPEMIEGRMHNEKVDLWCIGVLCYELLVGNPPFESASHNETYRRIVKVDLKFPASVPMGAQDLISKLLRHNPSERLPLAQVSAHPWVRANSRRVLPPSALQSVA
row,Structure (SMILES),residual activity [%]
1,CCN(CC)CCCCN1c2ccccc2Oc2ccc(Cl)cc21,141
2,O=[N+]([O-])c1ccc(-c2nc(-c3ccc(F)cc3)c(-c3ccncc3)[nH]2)cc1,114
3,Cc1ccc(S(=O)(=O)/C=C/C#N)cc1,105
4,COc1cc2ncnc(Nc3ccc(NC(=O)c4ccccc4)cc3)c2cc1OC,2
5,Cn1nc2c3c(cccc31)C(=O)c1ccccc1-2,75
6,Cc1nc2cc3nc(-c4cccs4)cnc3cc2n1C,80
7,COc1cc2ncnc(N3CCN(C(=O)Nc4ccc(Oc5ccccc5)cc4)CC3)c2cc1OC,15
8,CC(C)n1cnc2/c(=N/c3cccc(Cl)c3)nc(NCCO)[nH]c21,13
9,Cc1cc(Nc2nc(-c3ccccc3)nc3ccccc23)n[nH]1,-2
10,Cc1cncc2cccc(S(=O)(=O)N3CCCN(C(=O)CN)C[C@H]3C)c12,6
11,Cc1cccc(-c2[nH]c(C(C)(C)C)nc2-c2ccc3c(c2)OCO3)n1,106
12,N#Cc1cnc2cnc(NCc3cccnc3)cc2c1Nc1ccc(F)c(Cl)c1,3
13,COc1ccc(S(=O)(=O)N(CCO)c2ccccc2CN(C)C/C=C/c2ccc(Cl)cc2)cc1,90
14,c1ccc2c(-c3ccncc3)c[nH]c2c1,92
15,c1ccc(-c2n[nH]cc2-c2ccnc3ccccc23)nc1,75
16,O=C(Nc1cccc(Nc2nccc(Nc3cccc(C(F)(F)F)c3)n2)c1)C1CC1,1
17,O=C1Nc2cc(Br)ccc2/C1=C1/Nc2ccccc2/C1=N\O,3
18,COc1ccc(OC)c2c(=S)c3ccccc3[nH]c12,93

row,Structure (SMILES),residual activity [%]
1,COc1cc2ncc(-c3ccccc3)nc2cc1OC,83
2,O=C1NC(=O)c2c1c1c3ccccc3[nH]c1c1[nH]c3cc(Br)ccc3c21,5
3,O=C(Nc1cccc(Nc2cc(Nc3cccc(C(F)(F)F)c3)ncn2)c1)C1CC1,68
4,N#CCCc1ccc2c(c1)-c1[nH]c3ccc([N+](=O)[O-])cc3c1CC(=O)N2,8
5,O=C1Nc2ccc(Br)cc2/C1=C\c1cc2c([nH]1)CCCC2,18
6,Nc1nc(Nc2ccc(S(N)(=O)=O)cc2)nn1C(=S)Nc1c(F)cccc1F,0
7,Nc1cccc(-c2cc3c(Oc4cccc(O)c4)ncnc3[nH]2)c1,9
8,Cc1cc2ncc(-c3ccccc3)nc2cc1C,87
9,CO[C@@H]1[C@H](N(C)C(=O)c2ccccc2)C[C@H]2O[C@]1(C)n1c3ccccc3c3c4c(c5c6ccccc6n2c5c31)C(=O)NC4,1
10,CC(=O)c1ccc(N2CCOCC2)cc1O,100
11,COc1ccc(C(=O)Nc2sc3c(c2C(N)=O)CCCC3)cc1OC,69
12,CO[C@H]1[C@@H](OC)C[C@H](C)[C@@H](OC)C2=CC(=O)C=C(NC(=O)/C(C)=C/C=C/[C@H](OC)[C@@H](OC(N)=O)/C(C)=C/[C@@H]1C)C2=O,72
13,O=C1NC(=O)c2cc(Nc3ccc(F)cc3)c(Nc3ccc(F)cc3)cc21,124
14,Oc1n[nH]c2nnc(-c3c(-c4ccccc4)nn4ccccc34)cc12,5
15,O=Nc1c(-c2c(O)[nH]c3ccccc23)[nH]c2ccccc12,1
16,N#CC(C#N)=C(N)/C(C#N)=C/c1ccc(O)cc1,81
17,c1ccc(-c2n[nH]c3c2oc2ccccc23)cc1,39
